From PubChem BioAssay AID1159580 (chemical genetic matrix, 2015)
Several values for one entry are separate records, joined by “and”; a condition that tells them apart may be missing. Identical values can stand only once. Screen size: about 5,500 compounds; about 2,000 (36%) were called active. Roughly 18% stayed inconclusive and do not appear here. Rule as the data show it: active = normalized growth mostly below about 0.91 (no sharp cut-off); inconclusive = no clear call, values can overlap the other calls; inactive = mostly above about 0.92. The list shows a part of the results.

Experiment: chemical genetic growth profiling, strain panel (AID 1159580);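 also: tested at 20 µM; growth read once vehicle control cultures reached saturation at 30 °C; 1 = growth at the plate median or of vehicle wells; lower values mean less growth of the strain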
Conditions: S. cerevisiae deletion strains, growth OD

Measured: normalized growth

O=C(O)C1=CCCNC1
inactive: locus YAL021C, strain ccr4, active compounds read low 1.02 | locus YAL026C, strain drs2, active compounds read low 0.991 | locus YAL030W, strain snc1, active compounds read low 0.999 | locus YBL061C, strain skt5, active compounds read low 0.993 | locus YBR009C, strain hhf1, active compounds read low 1.04 | locus YBR021W, strain FUR4, active compounds read low 1.02 | locus YBR023C, strain chs3, active compounds read low 1.01 | locus YBR171W, strain sec66, active compounds read low 0.985 | locus YBR229C, strain ROT2, active compounds read low 1 | locus YBR231C, strain swc5, active compounds read low 0.981 | locus YBR279W, strain paf1, active compounds read low 0.988 | locus YCL011C, strain gbp2, active compounds read low 1.01 | locus YCL016C, strain dcc1, active compounds read low 1.02 | locus YCL029C, strain bik1, active compounds read low 0.974 | locus YCL061C, strain MRC1 (second series), active compounds read low 1.01 | locus YCL069W, strain vba3, active compounds read low 1 | locus YCR088W, strain abp1, active compounds read low 0.989 | locus YDL005C, strain med2, active compounds read low 0.978 | locus YDL035C, strain GPR1, active compounds read low 0.99 | locus YDL040C, strain nat1, active compounds read low 0.989 | locus YDL074C, strain BRE1, active compounds read low 0.984 | locus YDL101C, strain DUN1, active compounds read low 1.01 | locus YDL185W, strain tfp1, active compounds read low 0.968 | locus YDL192W, strain arf1, active compounds read low 0.973 | locus YDR001C, strain nth1, active compounds read low 0.99 | locus YDR069C, strain doa4, active compounds read low 0.999 | locus YDR101C, strain arx1, active compounds read low 0.979 | locus YDR137W, strain rgp1, active compounds read low 1.01 | locus YDR159W, strain sac3, active compounds read low 0.96 | locus YDR162C, strain NBP2, active compounds read low 1.04 | locus YDR195W, strain ref2 0.959 | locus YDR297W, strain sur2, active compounds read low 1 | locus YDR318W, strain mcm21, active compounds read low 0.995 | locus YDR334W, strain swr1, active compounds read low 0.979 | locus YDR335W, strain msn5, active compounds read low 0.995 | locus YDR363W, strain ESC2, active compounds read low 1.01 | locus YDR388W, active compounds read low 0.989 | locus YDR392W, strain spt3, active compounds read low 0.941 | locus YDR502C, strain sam2, active compounds read low 0.987 | locus YEL003W, strain gim4, active compounds read low 0.989 | locus YEL037C, strain rad23, active compounds read low 0.989 | locus YEL061C, strain CIN8 (second series), active compounds read low 0.987 | locus YEL061C, strain CIN8, active compounds read low 0.998 | locus YER002W, strain NOP16, active compounds read low 0.91 | locus YER015W, strain faa2, active compounds read low 0.984 | locus YER016W, strain bim1, active compounds read low 0.995 | locus YER110C, active compounds read low 0.965 | locus YER111C, strain swi4, active compounds read low 0.981 | locus YER155C, strain BEM2 (second series), active compounds read low 0.959 | locus YER155C, strain BEM2, active compounds read low 0.985 | locus YER167W, strain BCK2, active compounds read low 0.991 | locus YFR010W, strain ubp6, active compounds read low 0.973 | locus YGL078C, strain dbp3, active compounds read low 1.01 | locus YGL086W, strain mad1, active compounds read low 0.98 | locus YGL167C, strain pmr1, active compounds read low 0.99 | locus YGL173C, strain kem1, active compounds read low 0.99 | locus YGL227W, strain vid30, active compounds read low 0.989 | locus YGL240W, strain doc1, active compounds read low 0.986 | locus YGL248W, strain PDE1, active compounds read low 1.02 | locus YGL253W, strain hxk2, active compounds read low 0.981 | locus YGR135W, strain pre9, active compounds read low 0.997 | locus YGR229C, strain SMI1, active compounds read low 1.02 | locus YGR252W, strain gcn5, active compounds read low 1.15 | locus YHR013C, strain ard1, active compounds read low 0.979 | locus YHR027C, strain rpn1, active compounds read low 0.993 | locus YHR030C, strain SLT2, active compounds read low 0.985 and 1.04 | locus YHR079C, strain IRE1 (second series), active compounds read low 0.974 | locus YHR079C, strain IRE1, active compounds read low 1.04 | locus YHR094C, strain hxt1, active compounds read low 0.981 | locus YHR129C, strain ARP1, active compounds read low 0.992 | locus YHR142W, strain chs7, active compounds read low 1.02 | locus YHR200W, strain rpn10, active compounds read low 0.984 | locus YIL066C, strain RNR3, active compounds read low 1.01 | locus YIL073C, strain SPO22, active compounds read low 0.943 | locus YIL125W, strain kgd1, active compounds read low 0.987 | locus YIR030C, strain dcg1, active compounds read low 0.987 | locus YJL092W, strain hpr5, active compounds read low 0.991 | locus YJL095W, strain BCK1 (second series), active compounds read low 1 | locus YJL095W, strain BCK1, active compounds read low 1.05 | locus YJL115W, strain asf1, active compounds read low 0.985 | locus YJL129C, strain trk1, active compounds read low 0.99 | locus YJL134W, strain LCB3, active compounds read low 0.991 | locus YJL154C, strain vps35, active compounds read low 0.98 | locus YJL164C, strain tpk1, active compounds read low 1.02 | locus YJL166W, strain qcr8, active compounds read low 1.01 | locus YJL168C, strain set2, active compounds read low 0.993 | locus YJL187C, strain SWE1 (second series), active compounds read low 1.02 | locus YJR043C, strain POL32, active compounds read low 1.01 | locus YJR066W, strain TOR1, active compounds read low 0.997 | locus YJR075W, strain HOC1, active compounds read low 1.01 and 1 | locus YKL009W, strain mrt4, active compounds read low 0.961 | locus YKL068W, active compounds read low 1 | locus YKL085W, strain MDH1 (second series), active compounds read low 0.973 | locus YKL085W, strain MDH1, active compounds read low 0.973 | locus YKL160W, strain elf1, active compounds read low 1 | locus YKL190W, strain CNB1, active compounds read low 0.997 | locus YKR001C, strain vps1, active compounds read low 0.999 | locus YKR026C, strain gcn3, active compounds read low 0.981 | locus YKR091W, strain srl3, active compounds read low 0.995 | locus YLL001W, strain dnm1, active compounds read low 0.993 | locus YLL026W, active compounds read low 0.994 | locus YLL041C, strain sdh2, active compounds read low 0.987 | locus YLR027C, strain aat2, active compounds read low 0.969 | locus YLR039C, strain RIC1, active compounds read low 0.963 | locus YLR058C, strain SHM2, active compounds read low 1.01 | locus YLR102C, strain apc9, active compounds read low 0.97 | locus YLR113W, strain HOG1, active compounds read low 1.02 | locus YLR221C, strain rsa3, active compounds read low 0.96 | locus YLR258W, strain gsy2, active compounds read low 1.02 | locus YLR262C, strain YPT6 (second series), active compounds read low 1.01 | locus YLR262C, strain YPT6, active compounds read low 0.999 | locus YLR268W, strain sec22, active compounds read low 0.975 | locus YLR320W, strain mms22, active compounds read low 0.963 | locus YLR330W, strain CHS5, active compounds read low 0.984 | locus YLR342W, strain FKS1 (second series), active compounds read low 0.987 | locus YLR342W, strain FKS1, active compounds read low 0.983 | locus YLR357W, strain rsc2, active compounds read low 0.969 | locus YLR370C, strain arc18, active compounds read low 0.998 | locus YLR371W, strain rom2, active compounds read low 0.977 | locus YLR384C, strain iki3, active compounds read low 0.973 | locus YLR418C, strain cdc73, active compounds read low 1.04 | locus YML016C, strain PPZ1, active compounds read low 0.995 | locus YML032C, strain rad52, active compounds read low 0.989 | locus YML120C, strain ndi1, active compounds read low 1.01 | locus YML124C, strain tub3, active compounds read low 1.01 | locus YMR058W, strain fet3, active compounds read low 0.992 | locus YMR078C, strain ctf18, active compounds read low 0.974 | locus YMR125W, strain sto1, active compounds read low 1.01 | locus YMR129W, active compounds read low 0.992 | locus YMR205C, strain PFK2, active compounds read low 1.01 | locus YMR223W, strain ubp8, active compounds read low 1 | locus YMR231W, strain pep5, active compounds read low 0.985 | locus YMR263W, strain SAP30, active compounds read low 1 and 1.01 | locus YMR307W, strain GAS1, active compounds read low 1.12 | locus YNL067W, strain RPL9B, active compounds read low 1.03 | locus YNL071W, strain lat1, active compounds read low 1 | locus YNL153C, strain GIM3, active compounds read low 1.04 and 1.02 | locus YNL175C, strain NOP13, active compounds read low 1 | locus YNL183C, strain NPR1, active compounds read low 1.01 | locus YNL197C, strain WHI3, active compounds read low 0.915 | locus YNL209W, strain ssb2, active compounds read low 1.01 | locus YNL224C, strain SQS1, active compounds read low 1 | locus YNL233W, strain BNI4, active compounds read low 1.02 | locus YNL248C, strain rpa49, active compounds read low 0.965 | locus YNL250W, strain rad50, active compounds read low 0.978 | locus YNL271C, strain bni1, active compounds read low 0.994 | locus YNL298W, strain CLA4, active compounds read low 0.987 | locus YNL307C, strain MCK1, active compounds read low 0.992 | locus YNL322C, strain KRE1 (second series), active compounds read low 1 | locus YNL322C, strain KRE1, active compounds read low 1.01 | locus YNR049C, strain mso1, active compounds read low 0.976 | locus YNR052C, strain pop2, active compounds read low 1.01 | locus YOL006C, strain TOP1, active compounds read low 0.976 | locus YOL012C, strain htz1 1.03 | locus YOL147C, strain pex11, active compounds read low 0.984 | locus YOR001W, strain rrp6, active compounds read low 0.943 | locus YOR061W, strain CKA2, active compounds read low 0.992 | locus YOR069W, strain VPS5, active compounds read low 0.989 | locus YOR070C, strain gyp1, active compounds read low 0.982 | locus YOR080W, strain dia2, active compounds read low 0.987 | locus YOR083W, strain WHI5 (second series), active compounds read low 1.03 | locus YOR083W, strain WHI5, active compounds read low 1.01 | locus YOR106W, strain vam3, active compounds read low 1.01 | locus YOR136W, strain idh2, active compounds read low 0.984 | locus YOR144C, strain elg1, active compounds read low 0.988 | locus YOR184W, strain ser1, active compounds read low 0.97 | locus YOR231W, strain MKK1, active compounds read low 1.05 | locus YOR265W, strain rbl2, active compounds read low 0.992 | locus YOR270C, strain vph1, active compounds read low 0.976 | locus YOR290C, strain snf2, active compounds read low 0.985 | locus YOR316C, strain cot1, active compounds read low 0.98 | locus YPL051W, strain arl3, active compounds read low 0.981 | locus YPL055C, strain LGE1, active compounds read low 1.01 | locus YPL078C, strain atp4, active compounds read low 1.01 | locus YPL106C, strain sse1, active compounds read low 1.01 | locus YPL240C, strain hsp82, active compounds read low 0.992 | locus YPL256C, strain CLN2, active compounds read low 1.03 | locus YPR119W, strain clb2, active compounds read low 0.973 | locus YPR141C, strain kar3, active compounds read low 0.983 | locus YPR163C, strain tif3, active compounds read low 0.983 | locus YPR167C, strain met16, active compounds read low 0.958 | strain wtn01, active compounds read low 0.985
